A short description of this assay: NCI Yeast Anticancer Drug Screen. Data for the CLN2oe strain (AID 163).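 Also: 0% = growth of vehicle-only control cultures.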 As to conditions: S. cerevisiae CLN2oe strain, hits give high values. The method, then:
Growth inhibition of yeast strains with defined genetic alterations is measured as a screen for potential anti-cancer activity. Selected strains with alterations in DNA damage repair or cell cycle control were exposed to compounds and growth inhibition was measured relative to vehicle treated controls. The strain used in this assay is CLN2oe

SMILES strings stand for the structures. This is part of a sample that, as a whole, favours compounds with a hit. Of some 79,000 tested, about 15% had one in any assay. A number with no mark means an inactive call. The source made the active and inactive calls. Rule as the data show it: active = growth inhibition above about 70%; inactive = the rest.

On to `Cc1cc(NC(=S)SCc2ccc(Cl)cc2)ccc1Cl`, for which the growth inhibition runs as follows: (at 1.2 µM) -3%; (at 3.7 µM) 15%; (at 11.0 µM) 44%; (at 33.0 µM) 98% (active); (at 100.0 µM) 98% (active).

Turning to `CCCCCCC(CCl)c1sc(-c2csc(CCNC(=O)OC(C)(C)C)n2)nc1C(=O)OC` (stereo not given), the growth inhibition reads like this: (at 1.2 µM) -3%; (at 3.7 µM) -2%; (at 11.0 µM) -9%; (at 33.0 µM) -10%; (at 100.0 µM) 66%.

`O=C(Cc1ccccc1)c1ccc(O)cc1`: the growth inhibition by setting is: (at 1.2 µM) 5%; (at 3.7 µM) 15%; (at 11.0 µM) 22%; (at 33.0 µM) 53%; (at 100.0 µM) 85% (active).

With `O=C(O)[C@H]1[C@@H](C2CCCCC2)O[C@@H](C2CCCCC2)O[C@H]1C(F)(F)F`, the growth inhibition was -1% (at 1.2 µM); -1% (at 3.7 µM); -13% (at 11.0 µM); -8% (at 33.0 µM); 4% (at 100.0 µM).

As for `Cc1cnc(/C=N\NC(N)=S)c2cccc(N)c12`, the growth inhibition by setting is: (at 1.2 µM) -16%; (at 3.7 µM) -39%; (at 11.0 µM) -29%; (at 33.0 µM) 30%; (at 100.0 µM) 63%.

Regarding `OC(c1ccc(Br)cc1)(c1cccs1)C1CC1` (stereo not given), the growth inhibition by setting is: (at 1.2 µM) 6%; (at 3.7 µM) 2%; (at 11.0 µM) 26%; (at 33.0 µM) 96% (active); (at 100.0 µM) 96% (active).

For the compound `COc1ccc(C(=O)OCCc2ccccc2)cc1`, the growth inhibition was -3% (at 1.2 µM); -9% (at 3.7 µM); -10% (at 11.0 µM); -7% (at 33.0 µM); -6% (at 100.0 µM).

`Cc1ccccc1C1=C(CC(=O)O)c2ccccc2CC1C` (stereo not given): the growth inhibition runs as follows: (at 1.2 µM) 10%; (at 3.7 µM) 15%; (at 11.0 µM) 57%; (at 33.0 µM) 97% (active); (at 100.0 µM) 98% (active).

For the origin of these results see PubChem BioAssay (NCI).
